Laboratory results reported in PubChem BioAssay AID1159580 (chemical genetic matrix, 2015).
Hit rate of the full screen: of about 5,500 compounds, about 2,000 (36%) were called active. About 18% were inconclusive and are not listed. Cut-off read from the data, not from the text of the source: active = normalized growth mostly below about 0.91 (no sharp cut-off); inconclusive = no clear call, values can overlap the other calls; inactive = mostly above about 0.92. The list shows a part of the results.

Assay: chemical genetic growth profiling, strain panel (AID 1159580);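 note: tested at 20 µM; growth read once vehicle control cultures reached saturation at 30 °C; 1 = growth at the plate median or of vehicle wells; lower values mean less growth of the strain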
Conditions: S. cerevisiae deletion strains, growth OD

Measured: normalized growth

O=C(O)/C=C/C=C/c1ccc2c(c1)OCO2
inactive: locus YHR030C, strain SLT2, stronger effect = lower value 0.899 | locus YHR079C, strain IRE1, stronger effect = lower value 0.884 | locus YJL095W, strain BCK1, stronger effect = lower value 0.897 | locus YJR066W, strain TOR1, stronger effect = lower value 0.873 | locus YLR113W, strain HOG1, stronger effect = lower value 0.958 | locus YNL183C, strain NPR1, stronger effect = lower value 0.886 | locus YOR231W, strain MKK1, stronger effect = lower value 0.893 | locus YPL256C, strain CLN2, stronger effect = lower value 0.945
